AmpC nodet inh = inhibitors of E. coli AmpC beta-lactamase without detergent; P00811; AmpC nitrocefin hydrolysis, absorbance 480 nm, no detergent; Potency, µM (highest dose often 28.7 µM); 71,000 compounds, 1.8% hits
Target sequence (P00811 whole entry, looked up): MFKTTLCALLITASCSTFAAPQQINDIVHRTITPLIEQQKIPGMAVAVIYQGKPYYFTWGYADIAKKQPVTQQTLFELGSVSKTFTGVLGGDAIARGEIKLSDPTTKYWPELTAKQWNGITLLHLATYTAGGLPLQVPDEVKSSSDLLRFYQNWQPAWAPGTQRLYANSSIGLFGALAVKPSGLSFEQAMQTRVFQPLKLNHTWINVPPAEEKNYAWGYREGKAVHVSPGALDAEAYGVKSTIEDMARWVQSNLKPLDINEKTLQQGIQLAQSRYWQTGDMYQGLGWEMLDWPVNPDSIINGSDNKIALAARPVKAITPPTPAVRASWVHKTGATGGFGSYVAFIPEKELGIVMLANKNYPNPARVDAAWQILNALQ
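AmpC in 20 mM phosphate buffer pH 7.0 was preincubated 15 min at room temperature with compounds. Nitrocefin (800 uM stock) was then added and hydrolysis followed at 480 nm every 20 s for 4 min.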
AmpC det inh = AmpC beta-lactamase inhibition, detergent assay; P00811; purified AmpC, nitrocefin hydrolysis with detergent; Potency, µM (highest dose often 28.7 µM); 71,000 compounds, 0.09% hits; AID 584; active = well fitted curve in the direction sought with a large enough effect; inconclusive = small, poorly fitted or top-dose-only effect
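E. coli AmpC (5.3 nM) in 20 mM phosphate pH 7.0 with 0.01% Triton X-100, preincubated 15 min RT with compound; nitrocefin (2 uL of 800 uM stock) hydrolysis followed by 480 nm absorbance every 20 s over 4 min.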
LT uptake inh = anthrax lethal toxin internalization inhibition; Cells, anthrax lethal toxin internalization, FRET ratio (460/530); Potency, µM (series often up to 40 µM), hits mostly inhibitors; 70,000 compounds, 0.67% hits; AID 912; note: nearly all actives have a fitted effect of over 50% in size
Prx2 Sm inh = Schistosoma mansoni Prx2 inhibition. S. mansoni Prx2 activity coupled to TGR/GSH (TGR is thioredoxin glutathione reductase), NADPH fluorescence loss, qHTS. Potency, µM. 65,000 compounds, 0.07% hits. AID 448
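Prx2 inhibition was measured as reduced NADPH consumption when electrons flowed from NADPH through TGR and glutathione to Prx2 and H2O2. Plates were read kinetically over 8 min; enzyme reagents were held at 4 deg C during dispensing.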
A number is an active result; [ ] = remark or other dose. Sampled rows, rich in hits. Any-hit rate of the full collection: about 2.6%. Unless noted, calls come from the whole dose curve.

Screening O=[N+]([O-])c1ccc2c(c1)Cc1cc(N=Cc3ccc4c(c3)OCO4)ccc1-2 returned AmpC nodet inh inactive[5.75 µM], AmpC det inh inactive[5.75 µM], LT uptake inh inactive[8 µM] and Prx2 Sm inh inactive.
Screening CCOCCCNC(=O)CC1Oc2ccc(C)cc2NC1=O (configuration not stated) returned AmpC nodet inh 4µM[single pt active], AmpC det inh inactive, LT uptake inh inactive and Prx2 Sm inh inactive.
`Cc1c2ccncc2c(C)c2c1[nH]c1ccccc12` gave AmpC nodet inh inactive, AmpC det inh inactive, LT uptake inh 5µM and Prx2 Sm inh inactive.
Screening O=C(CCCOc1ccccc1)Nc1nnc(C2CCCO2)s1 (configuration not stated) returned AmpC nodet inh 10µM[single pt active], AmpC det inh inactive, LT uptake inh inactive and Prx2 Sm inh inactive.
For CN(C)CCCc1cccnc1 the results were AmpC nodet inh inactive[5.75 µM], AmpC det inh inactive[5.75 µM], LT uptake inh inactive[8 µM] and Prx2 Sm inh inactive.
For CC(C)N(Cc1nc(-c2ccccc2)no1)C(=O)COc1ccccc1 the results were AmpC nodet inh 3.98µM[single pt active], AmpC det inh inactive, LT uptake inh inconclusive and Prx2 Sm inh inactive.
CC(C)[C@H](CO)Nc1nc(Nc2cccc(Cl)c2)c2ncn(C(C)C)c2n1 was read as AmpC nodet inh inactive, AmpC det inh inactive, LT uptake inh 13µM and Prx2 Sm inh inactive.
Screening C/C=C/C=O returned AmpC nodet inh inactive, AmpC det inh inactive and LT uptake inh inactive.
Screening Cc1ccc2c(c1)NC(=O)C(CC(=O)NCCN(C)C)O2 (configuration not stated) returned AmpC nodet inh 3.2µM[single pt active], AmpC det inh inactive, LT uptake inh inactive and Prx2 Sm inh inactive.
`COc1cc(OC)c(C2CC(=O)N3CN(c4ccccc4C)CSC3=C2C#N)cc1OC` (configuration not stated) gave AmpC nodet inh inactive, AmpC det inh inactive and Prx2 Sm inh inactive.
CO[C@@H]1COC(=O)C/C=C\[C@@H](C)[C@H](OC)COC(=O)[C@H](COCc2ccccc2)NC(=O)C/C=C\[C@H]1C was read as LT uptake inh inactive[1.6 µM].
`COc1ccc(-c2cc(=O)c3c(O)cc(O)cc3o2)cc1` gave AmpC nodet inh inactive, AmpC det inh inactive, LT uptake inh inactive[3.58 µM] and Prx2 Sm inh inactive.
For C[C@@H]1C[C@@]2(C)Oc3ccccc3[C@H]3OC[C@]1(COC(=O)Nc1ccccc1)[C@@H](C)[C@@H]32 the results were AmpC nodet inh inactive, AmpC det inh inactive, LT uptake inh inactive and Prx2 Sm inh inactive.
Screening Cc1nccc2c1[nH]c1ccccc12 returned AmpC nodet inh inactive, AmpC det inh inactive, LT uptake inh inconclusive and Prx2 Sm inh inactive.
For CCCCNC(=O)CS(=O)Cc1nc(-c2cccc(C)c2)oc1C (configuration not stated) the results were AmpC nodet inh 4µM[single pt active], AmpC det inh inactive, LT uptake inh inactive and Prx2 Sm inh inactive.
N[C@H](CCl)C(=O)O was read as AmpC nodet inh inactive, AmpC det inh inactive, LT uptake inh inactive and Prx2 Sm inh inactive.
COc1ccccc1-c1nnc(NC(=O)c2ccc(S(=O)(=O)N(C)Cc3ccccc3)cc2)o1 was read as AmpC nodet inh inactive, AmpC det inh inactive, LT uptake inh inactive and Prx2 Sm inh inactive.
For O=C(COC(=O)Cc1ccc(S(=O)(=O)N2CCCCC2)s1)Nc1ccc2c(c1)OCO2 the results were AmpC nodet inh 12.6µM, AmpC det inh inactive, LT uptake inh inactive and Prx2 Sm inh inactive.
Screening CCc1ccc(-n2c(O)cnc2Nc2nc(C)cc(C)n2)cc1 returned AmpC nodet inh 4µM[single pt active], AmpC det inh inactive, LT uptake inh inactive and Prx2 Sm inh inactive.
`Cc1cc(NC(=O)c2cc(C)on2)no1` gave AmpC nodet inh inactive, AmpC det inh inactive, LT uptake inh inactive and Prx2 Sm inh inactive.
`COc1cccc(C2CC(c3ccc(F)cc3)Nc3nc(N)nn32)c1` (configuration not stated) gave AmpC nodet inh 2.5µM[single pt active], AmpC det inh inactive, LT uptake inh inactive and Prx2 Sm inh inactive.
For Cc1ccc(-c2cc(C(=O)Nc3cc(C)on3)c3ccccc3n2)c(C)c1 the results were AmpC nodet inh 4µM[single pt active], AmpC det inh inactive, LT uptake inh inconclusive and Prx2 Sm inh inactive.
`CCSCC[C@H](N)C(=O)O` gave AmpC nodet inh inactive[5.75 µM], AmpC det inh inactive[5.75 µM], LT uptake inh inactive[8 µM] and Prx2 Sm inh inactive.

Bioassay records from PubChem BioAssay.
